HT1080NT lethal – qHTS for induction of synthetic lethality in tumor cells producing 2HG: qHTS for the HT-1080-NT fibrosarcoma cell line; HT-1080-NT fibrosarcoma viability, CellTiter-Glo ATP luminescence, 48 h; Potency, µM (highest dose often 46.1 µM), actives largely listed as cytotoxic; 1.6% of 360,000 active;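 note: NT is the 2HG producing partner of a matched IDH1 knockdown line; nearly all actives have a fitted effect of over 55% in size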
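Fibrosarcoma NT cells, 750 per well in 5% FBS RPMI, were exposed to compound for 48 hours. Viability: CellTiter-Glo luminescence.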
DT40 TDP1 CPT – qHTS for Inhibitors of human tyrosyl-DNA phosphodiesterase 1 (TDP1): qHTS in cells in presence of CPT; AID 686979, 2013; 12% of 420,000 active; Potency, µM (top dose mostly 46.2 µM), hits mostly inhibitors; chicken DT40 Tdp1-/-;hTDP1 cells + 20 nM CPT, ATP luminescence, 48 h; note: nearly all actives have a fitted effect of over 55% in size
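Chicken DT40 Tdp1-/- cells complemented with human TDP1, 400 cells/well, exposed to compounds plus 20 nM camptothecin for at least 48 h at 37 C; viability read as ATP content by CellTiter-Glo luminescence.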
HT1080 IDH1KD tx – qHTS for induction of synthetic lethality in tumor cells producing 2HG: qHTS for the HT-1080-IDH1KD cell line. HT-1080 IDH1 knockdown viability, ATP luminescence, 48 h. Potency, µM (top dose mostly 46.1 µM), usual class: cytotoxic. 2% of 360,000 active. AID 686971, 2013
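Cytotoxicity counter-line: IDH1KD HT-1080, 48 h, CellTiter-Glo. Curves classed by r2, magnitude and activity.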
IL1B secr inh – qHTS for Inhibitors of Inflammasome Signaling: IL-1-beta AlphaLISA Primary Screen; activity change, % at 57.5 µM; THP-1 LPS/ATP IL-1B secretion, AlphaLISA, 16 h; active compounds read low; AID 743279, 2014; 4.7% of 360,000 active; in the data active = activity change below about -50%; inconclusive = mostly about -30% to -49%
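THP-1 cells pretreated 1 hr with compounds (up to 57.5 uM final), then stimulated with LPS (250 ng/mL final) plus ATP (1.25 mM final); secreted IL-1B measured by AlphaLISA after 16 hr, decreased signal indicating inhibition.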
ELG1 repair inh – qHTS screen for small molecules that inhibit ELG1-dependent DNA repair in human embryonic kidney (HEK293T) cells expressing luciferase-tagged ELG1. Potency, µM (series often up to 46.1 µM), actives largely listed as inhibitors. HEK293T ELG1-luciferase reporter, luminescence, 16 h; DNA damage induced by 5-fluorouridine. 2.3% of 330,000 active. AID 504467, 2011; note: nearly all actives have a fitted effect of over 55% in size
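HEK293T cells expressing luciferase-tagged ELG1 (2,000/well) received 5-Fluorouridine plus compound or DMSO for 16 hr at 37 °C. Luciferase was read by ONE-Glo luminescence after 30 min at room temperature.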
TDP1 cell noCPT – qHTS for Inhibitors of human tyrosyl-DNA phosphodiesterase 1 (TDP1): qHTS in cells in absence of CPT; DT40 Tdp1-/- hTDP1 cells, no CPT, ATP luminescence, 48 h; Potency, µM (titrated, usually from 46.2 µM), hits mostly inhibitors; 15% of 420,000 active; AID 686978, 2013; note: nearly all actives have a fitted effect of over 55% in size
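Camptothecin absent (DMSO only). Human TDP1-complemented DT40 knockout cells, 400 cells/well, 37 °C for minimum 48 hr; ATP measured via CellTiter-Glo, 30 min dark incubation, luminescence.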
Numbers stand for hits; . = inactive; ? = inconclusive; / = no result shown; [ ] = dose if it differs, or a comment. A selection: hits, their analogues and other compounds. The true share with any hit is near 19%. Unless noted, calls come from the whole dose curve; as a rule, active = well fitted curve in the direction sought with a large enough effect; inconclusive = small, poorly fitted or top-dose-only effect, or another doubt; inactive = no such curve, though single readings can be large; an effect the other way counts as inactive or inconclusive.

SMILES | HT1080NT lethal | DT40 TDP1 CPT | HT1080 IDH1KD tx | IL1B secr inh | ELG1 repair inh | TDP1 cell noCPT
CCCOc1ccc(F)cc1-c1cc(C(=O)NCc2cccc(Cl)c2)[nH]n1 | . | 23µM | ? | . | / | ?
OC[C@H]1OC(O)[C@H](O)[C@@H](O)[C@H]1O (stereo not given in full) | ? | . | . | . | . | .
COc1ccc(NC(=O)N(C)[C@H]2C[C@H]3c4[nH]c5ccccc5c4CCN3C[C@H]2[C@H](C)O)cc1 | ? | ? | ? | . | / | ?
Cn1c(=O)c(Nc2ccc(O)cc2)c2c3c(cccc31)C(=O)c1ccccc1-2 | . | 3.7µM | . | ? | ? | 2.6µM
Cc1ccc(S(=O)(=O)N2CCN(C(=O)c3cc(S(=O)(=O)N4CCOCC4)ccc3Cl)CC2)c(C)c1 | . | 18µM | . | . | / | 16µM
O=C(NCC(c1cccnc1)N1CCc2ccccc2C1)C(=O)Nc1ccccc1 (stereo not given) | / | 20.6µM | / | / | / | ?
COc1ccc(NC(=O)C2(C)Cc3c(-c4cccc(C(N)=O)c4)ccnc3O2)cc1OC (stereo not given) | . | ? | . | . | / | ?
C[C@H](NC(=O)c1nc[nH]c1C(=O)N[C@@H](Cc1ccccc1)C(=O)OCc1ccccc1)C(=O)OCc1ccccc1 | . | ? | . | . | . | 23µM
O=C(Nc1cccc(C(=O)O)c1)/C(=C\c1ccccc1)NC(=O)c1ccco1 | . | . | . | . | / | .
CCCCCNC(=O)C(c1ccc(-c2ccccc2)cc1)n1c(=O)c(-c2cc3ccccc3[nH]2)nc2ccccc21 (stereo not given) | . | . | . | . | / | .
CC(C)(C)C(=O)/C(=C\c1ccc([N+](=O)[O-])cc1)n1cncn1 | / | / | / | / | 11.6µM | /
Cc1sc(NC(=O)c2ccco2)c(C(c2ccc(F)cc2)N2CCN(C)CC2)c1C (stereo not given) | ? | ? | ? | -71 | . | ?
COc1ccc(CNC(=O)c2nc(SCc3ccc(C)cc3)ncc2Cl)cc1 | / | . | / | / | / | ?
O=C1CCCN1CC(=O)N1CCCC(Nc2cccc(F)c2)C1 (stereo not given) | . | . | . | . | . | .
COc1ccc(S(=O)(=O)Nc2ccc3ccccc3c2)cc1C | .[9.24 µM] | 9.2µM | ? | . | ? | ?
Cc1c(Br)cnn1C(C)C(=O)N1CCN(c2ccc(F)cc2)CC1 (stereo not given) | . | . | . | . | ? | ?
C=CCNC(=S)Nc1ccc2nc(C)c(C)nc2c1 | . | ? | . | . | ? | 18.4µM
CCc1cccc(C)c1Nc1c(-c2cccc(O)c2)nc2sccn12 | / | 15µM | / | / | / | 16µM
CCCn1nc(C(=O)NNC(=O)c2cc(S(=O)(=O)NC)ccc2Br)c2ccccc2c1=O | . | . | . | . | 8.2µM | .
CCC(C)NC(=O)c1cc(-c2cccs2)nc2ccccc12 (stereo not given) | . | . | . | . | ? | ?
CC[n+]1c(/C=C/c2ccc(N(C)C)cc2)ccc2ccccc21 | 10µM | 0.16µM | 10µM | -99 | . | 0.15µM
Cc1ccc(-c2nn3c(-c4ccccc4C)nnc3c3ccccc23)cc1 | / | ? | / | / | / | 18µM
COc1ccc(OC)c(NS(=O)(=O)c2ccc(NC(C)=O)cc2)c1 | . | . | . | . | . | ?
COc1ccc(NC(=O)N2CC3(CCNCC3)C2)cc1 | / | . | / | / | / | .
Cc1cccc(CNC(=O)Cn2nc(C)n3c(cc4cc(F)ccc43)c2=O)c1 | / | . | / | / | / | .
SMILES | HT1080NT lethal | DT40 TDP1 CPT | HT1080 IDH1KD tx | IL1B secr inh | ELG1 repair inh | TDP1 cell noCPT
Cc1c(CN2CCOc3c(O)cc(-c4nc5ccccc5s4)cc3C2)cnn1C | / | .[9.04 µM] | / | / | / | ?
COc1ccc(Nc2nc(NCc3ccco3)nc(N/N=C/c3ccc(O)cc3)n2)cc1 | . | ? | . | -69 | ? | ?
Cc1ccc(S(=O)(=O)CC(=O)N2CCN(c3nc4c(F)cccc4s3)CC2)cc1 | / | 21µM | / | / | / | 18µM
CCN(CC)S(=O)(=O)c1ccc(OC)c(NC(=O)c2cc([N+](=O)[O-])ccc2N2CCOCC2)c1 | . | ? | . | . | / | 16µM
c1ccc2ncccc2c1 | . | . | . | . | . | .
Cc1ccc2oc(-c3cc(NC(=O)/C=C/c4ccco4)ccc3Cl)nc2c1 | / | ? | / | / | / | 21µM
CCCCC1CC2=C(C(=O)OC(C)(C)O2)C(c2ccc3ccccc3c2)O1 (stereo not given) | ? | ? | ? | . | / | ?
CC(C)(C)C(=O)c1cn(CC(=O)NCc2ccc3c(c2)OCO3)c2ccccc12 | . | ? | . | . | . | 23µM
O=C(CCCC1=NS(=O)(=O)c2ccccc2N1)N1CCN(c2ccc(Cl)cc2)CC1 | . | 16µM | . | . | ? | ?
O=C(CN1C(=O)NC2(CCCCCC2)C1=O)Nc1ccc(OC(F)(F)F)cc1 | . | 15µM | ? | . | / | 9.2µM
COc1cccc(-c2cc(NC=O)c3ncc(-c4ccc(C(C)=O)cc4)n3c2)c1 | 18µM | 3.7µM | 10µM | . | / | 2.3µM
Cc1cc(CNC(=O)c2ccc3c(c2)OCO3)c2ccccc2n1 | ? | 7.3µM | ? | . | ? | 4.6µM
COc1ccc(CCNCC(=O)Nc2ccc(OC(F)F)cc2)cc1 | . | . | . | ? | . | .
CCC(C)NC(=O)c1c(C)oc2nc(C)nc(N3CCOCC3)c12 (stereo not given) | / | . | / | / | / | .
CC(OC(=O)c1ccc(Cl)nc1)C(=O)Nc1ccc2c(c1)OCO2 (stereo not given) | . | ? | . | . | . | ?
COc1ccc(C2CC(=O)c3cnc(N4CCc5ccccc54)nc3C2)cc1OC (stereo not given) | / | / | / | / | . | /
O=C1CNC(=S)N1Cc1ccc(Cl)cc1 | . | . | . | . | . | .
CCCn1c(-c2ccc[nH]c2=O)nc2cc(C)c(C)cc21 | . | . | . | . | ? | .
Cc1cc(N2CCN(Cc3ccccc3)CC2)n2nc(C)c(-c3ccccc3)c2n1 | . | 15µM | . | . | ? | 18µM
COc1ccc(CNC(=O)CCSCc2cccc(F)c2)cc1 | . | . | . | . | . | .
Cc1nn(-c2ccc(N3CCCCC3)nn2)c(C)c1CCC(=O)Nc1ccc(F)cc1F | / | 16.4µM | / | / | / | 18.4µM

Compound activity as filed in PubChem.
